M1 PAM: positive allosteric modulators of human M1 muscarinic receptor; actives 0.088% (n = 360,000); activation, % at 3 µM; AID 588819; P11229; CHO-K1 hM1, Fluo-8 calcium fluorescence, ACh EC20; 0% = ACh EC20, 100% = maximal ACh; in the data active means activation above about 19%, passing the limit was not always enough
Target sequence (P11229 whole entry, looked up): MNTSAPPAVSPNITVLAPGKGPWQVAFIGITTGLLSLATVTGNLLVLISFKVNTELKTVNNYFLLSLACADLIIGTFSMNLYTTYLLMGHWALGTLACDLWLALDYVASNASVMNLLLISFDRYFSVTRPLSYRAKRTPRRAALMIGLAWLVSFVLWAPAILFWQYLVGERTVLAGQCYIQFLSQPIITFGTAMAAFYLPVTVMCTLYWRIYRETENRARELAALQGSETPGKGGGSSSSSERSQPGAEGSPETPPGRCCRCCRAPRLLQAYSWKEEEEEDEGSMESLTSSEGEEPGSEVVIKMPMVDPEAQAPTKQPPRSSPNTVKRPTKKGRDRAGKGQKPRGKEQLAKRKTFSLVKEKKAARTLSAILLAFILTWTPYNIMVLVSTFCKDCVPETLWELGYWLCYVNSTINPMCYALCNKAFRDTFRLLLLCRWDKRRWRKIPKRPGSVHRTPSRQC
CHRM1 agonist: activates human CHRM1 receptor. P11229. CHO-K1 hM1, Fluo-8 calcium fluorescence, agonist mode; 0% DMSO, 100% acetylcholine EC100. activation, % at 3 µM. actives 0.33% (n = 360,000);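 active means activation above the run's mean compound activation plus 3 SD, cut at about 16% in these data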;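 further: peak over basal fluorescence ratio within a 140 s kinetic read after compound addition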
CHO-K1 Ca ag: counter-screen for M1 agonists: effect in parental CHO-K1 cells; Fluo-8 calcium fluorescence; scaled to maximal ATP response, vehicle zero; activation, % at 3 µM; actives 0.48% (n = 360,000); AID 602248; in the data active means activation above about 15%;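 further: untransfected CHO-K1 host cells lacking M1 receptor as counterscreen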
M1 antag: human CHRM1 antagonism | CHO-K1 hM1, Fluo-8 calcium fluorescence, ACh EC80 antagonist | inhibition, % at 3 µM | actives 1.3% (n = 360,000);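 active means percent inhibition above its own plate's cutoff, namely the mean of that plate's compound wells plus 3 SD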;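 further: peak over basal fluorescence ratio during 140 s after agonist addition; 0% = ACh EC80 plus DMSO and 100% = DMSO alone without agonist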
M1 PAM parental: M1 PAM counterscreen hit in parental CHO-K1 cells | activation, % at 3 µM | ATP EC20, Fluo-8 calcium fluorescence; 0% at ATP EC20, 100% at ATP max | AID 602247 | actives 0.02% (n = 360,000);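 active means activation above the run cutoff, the mean activation of all test compounds plus 3 SD, cut at about 40% in these data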;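 further: peak over basal fluorescence ratio in a 140 s read after ATP addition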
CHO-K1 Ca antag: nonselective inhibitor or artifact in parental CHO-K1 cells. AID 602250. inhibition, % at 3 µM. ATP-induced calcium, Fluo-8 fluorescence. actives 0.6% (n = 360,000);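 active means inhibition above a per-plate cutoff, the plate's mean sample inhibition plus 3 SD, cut at about 24% in these data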;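 further: 0% = DMSO plus EC80 ATP and 100% = DMSO alone without ATP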
* = called active by the depositor; / = no result shown. Sampled rows, rich in hits. Any-hit rate of the full collection: about 2.3%.

SMILES	M1 PAM	CHRM1 agonist	CHO-K1 Ca ag	M1 antag	M1 PAM parental	CHO-K1 Ca antag
COc1ccc(Cl)cc1C=CC=Nc1ccccc1O	-6	-8	1	-10	28	-18
O=C(CN1CCCCC1)N1CCCc2ccccc21	-9	-15	0	8	14	-18
CC(C)(CNC(=O)c1cccc(S(=O)(=O)Nc2ccc(SC(F)F)cc2)c1)N1CCOCC1	-15	1	1	35*	-17	9
NCCCCCc1nnc(SCc2cccc(Cl)c2)o1	-25	-6	0	30*	12	-1
OC(CCN1CCCCC1)c1ccc(-c2ccccc2)cc1 (stereo unspecified)	-9	-9	5	1	22	-18
O=C(NC1CCCCC1)C1c2ccccc2OCC(=O)N1Cc1ccco1 (stereo unspecified)	/	/	1	/	21	-15
CC(=O)NCc1nc2ccccc2n1Cc1ccccc1F	-1	-2	0	14	-8	24*
CCCCOC(=O)n1c(=O)oc2ccccc21	-2	-2	0	1	-3	2
Cn1c(COc2ccccc2O)[n+](C)c2ccccc21	3	-11	0	-12	14	-7
COc1ccc(CNc2ccc(Br)cc2)cc1	1	-4	1	-1	16	-12
O=C(O)c1cc([N+](=O)[O-])ccc1NCCCc1ccccc1	-2	18*	1	-24	2	7
Cc1cccc(Nc2ncnc3c2cnn3C)c1	6	2	0	5	-10	29*
COc1cccc(C(=O)NCC(=O)N2CCN(c3ccc(C(F)(F)F)cn3)CC2)c1	-13	-2	4	37*	-31	27*
CCCCCCn1c(=O)n2n(c1=O)[C@@H]1CN(S(=O)(=O)c3ccc(C)cc3)C[C@]1(O)[C@@H](OC(=O)NCc1ccccc1)C2	14	6	0	-9	-9	9
CC(=O)N1CC(c2ccccc2)C(c2ccc(Cl)cc2)=N1 (stereo unspecified)	6	-10	0	-6	11	-5
COCCCNc1ncnc2sc3c(c12)CCC(C)C3 (stereo unspecified)	0	-4	0	3	-5	30*
CC(C)Nc1nc(NCCN2CCNC2=O)c2sccc2n1	-1	-9	0	-11	17	-9
Cc1ccc(C2NC(=O)c3ccccc3O2)cc1 (stereo unspecified)	12	2	19*	-11	21	-4
Cc1c(C(=O)NCc2ccc3c(c2)OCO3)oc2ccc(S(=O)(=O)N3CCCC3)cc12	-7	-2	5	18	10	3
CCCN1CCC(=O)N(CCOc2ccccc2)CC1	4	-5	3	1	-18	24*
CC(=O)Nc1ccc(Nc2ncnc3c2cnn3-c2ccc(C)cc2C)cc1	11	-3	0	-7	-6	26*
O=C(NCCN1CCOCC1)C1CCN(c2ncnc3c2sc2cccc(F)c23)CC1	-3	-4	1	0	7	14
CC(=O)c1cc2c(cc1NC(=O)c1ccco1)OCCO2	-9	-5	0	17	-11	25*
CN(C)S(=O)(=O)N1CCC(Oc2cccc(C(=O)NCCC3=CCCCC3)c2)CC1	-16	3	16*	20	-3	2
CC(C)(C)c1cc(NC(=O)Nc2ccc(Br)cc2Cl)no1	-16	-6	0	28*	9	-15
SMILES	M1 PAM	CHRM1 agonist	CHO-K1 Ca ag	M1 antag	M1 PAM parental	CHO-K1 Ca antag
COCCNC(=O)C1(C)CCCN(Cc2noc(-c3ccccc3OC)n2)C1 (stereo unspecified)	-1	-2	0	-2	6	-3
CN(C)c1ccc(/C=C/C(=O)c2ccc3c(c2)OCO3)cc1	-13	53*	46*	41*	-6	21
CC1CCCN(CCOCCOc2ccc(Cl)cc2Br)C1 (stereo unspecified)	-23	-7	2	66*	14	-7
Cc1ccc(OC(C)C(=O)OCC(=O)Nc2sccc2C(N)=O)cc1 (stereo unspecified)	-8	4	15*	17	-10	5
COc1ccc(F)c(CN2CCCC(CO)(Cc3cccc(Cl)c3)C2)c1 (stereo unspecified)	6	-4	1	-9	2	1
CCCNC(=O)Cn1nc(-c2ccccc2OC)ccc1=O	11	0	0	-16	8	-5
Cc1ccccc1NC(=O)N1CCCC(c2nc(-c3ccc(C(C)C)cc3)no2)C1 (stereo unspecified)	-5	-2	17*	13	1	7
O=C(Nc1ccnn1C1CCN(CCCC2CCCC2)CC1)c1ccccc1Cl	-17	-4	5	40*	-2	-4
Cc1cc(F)ccc1-c1cc(C(=O)NCc2cccs2)[nH]n1	6	-3	0	-9	14	-19
COc1ccccc1NC(=O)C1C2C=CC(C2)C1C(=O)NCc1cccnc1 (stereo unspecified)	-7	-2	0	18	-9	26*
Cc1ccccc1C1c2[nH]c3ccccc3c2CCN1CCCn1cccn1 (stereo unspecified)	-23	-7	1	91*	23	-15
CCOC(=O)/C=C1\SCC(=O)N1CC(=O)NCCc1ccc(F)cc1	10	-7	17*	-3	17	0
CC1CCN(c2ccc3c(c2)S(=O)(=O)c2cccc(C(=O)NCc4ccc(F)cc4)c2C3=O)CC1	6	-2	3	-4	17	-12
O=C(NC(Nc1nc2ccc([N+](=O)[O-])cc2s1)(C(F)(F)F)C(F)(F)F)c1ccccc1Cl	-11	4	13	19	4	28*
O=C1CCC(=O)N1c1nc2n(n1)C(c1ccccc1)C=C(c1ccc(Br)cc1)N2 (stereo unspecified)	4	-2	1	1	6	3
O=C(COc1ccccc1)Nc1ccncc1	5	0	3	-5	9	-8
CN1\C(=C/C=C/C=C/C=[N+](C)C)C(C)(C)c2ccccc21	-20	53*	26*	47*	-4	14
COc1ccc(S(N)(=O)=O)cc1C(=O)OCC(=O)N1c2ccccc2NC(=O)C1(C)C	13	2	0	-11	-6	-5

Screening data from PubChem.
